From the supplement of paper PMC11732987, “Enantioselective OTUD7B fragment discovery through chemoproteomics screening and high-throughput optimisation” (Communications Chemistry, 2025)

Experiments:
Assay in all cases: log2 ratio of Biotin-Ahx-Ub-VS probe labelling (fragment/DMSO); higher = less target engagement (more negative = stronger competition), active = hit call of the paper (q ≤ 0.05, log2 ratio ≤ -1)
Conditions in all cases: compound concentration: 200 uM; treatment time: 3 h
OTUD6B = molecular target: T1, OTUD6B (UniProt Q8N6M0)
T1 sequence (whole entry): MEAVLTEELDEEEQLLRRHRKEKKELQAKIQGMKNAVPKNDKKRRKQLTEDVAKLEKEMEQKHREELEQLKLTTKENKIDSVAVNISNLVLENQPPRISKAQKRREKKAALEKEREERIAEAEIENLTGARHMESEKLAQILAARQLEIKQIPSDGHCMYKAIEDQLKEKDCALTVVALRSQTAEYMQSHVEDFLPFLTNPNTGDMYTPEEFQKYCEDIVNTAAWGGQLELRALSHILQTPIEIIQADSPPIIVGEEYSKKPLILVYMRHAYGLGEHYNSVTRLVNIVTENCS
Method in brief: (§1)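 Fragment (200 µM) or vehicle was incubated for 3 h with triplicate HEK293T lysate samples of 495 µg, which were then treated with Biotin-Ahx-Ub-VS at 0.5 µM final for 1 h. Labelled DUBs were enriched on NeutrAvidin, digested with LysC and trypsin, and analysed by diaPASEF LC-MS/MS. Values are average log2 fragment/vehicle ratios from an unpaired t-test on global-median-normalised Spectronaut label-free quantities, using proteins with ≥2 unique peptides.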

OTUD7B = molecular target: T2, OTUD7B (UniProt Q6GQQ9)
T2 sequence (whole entry): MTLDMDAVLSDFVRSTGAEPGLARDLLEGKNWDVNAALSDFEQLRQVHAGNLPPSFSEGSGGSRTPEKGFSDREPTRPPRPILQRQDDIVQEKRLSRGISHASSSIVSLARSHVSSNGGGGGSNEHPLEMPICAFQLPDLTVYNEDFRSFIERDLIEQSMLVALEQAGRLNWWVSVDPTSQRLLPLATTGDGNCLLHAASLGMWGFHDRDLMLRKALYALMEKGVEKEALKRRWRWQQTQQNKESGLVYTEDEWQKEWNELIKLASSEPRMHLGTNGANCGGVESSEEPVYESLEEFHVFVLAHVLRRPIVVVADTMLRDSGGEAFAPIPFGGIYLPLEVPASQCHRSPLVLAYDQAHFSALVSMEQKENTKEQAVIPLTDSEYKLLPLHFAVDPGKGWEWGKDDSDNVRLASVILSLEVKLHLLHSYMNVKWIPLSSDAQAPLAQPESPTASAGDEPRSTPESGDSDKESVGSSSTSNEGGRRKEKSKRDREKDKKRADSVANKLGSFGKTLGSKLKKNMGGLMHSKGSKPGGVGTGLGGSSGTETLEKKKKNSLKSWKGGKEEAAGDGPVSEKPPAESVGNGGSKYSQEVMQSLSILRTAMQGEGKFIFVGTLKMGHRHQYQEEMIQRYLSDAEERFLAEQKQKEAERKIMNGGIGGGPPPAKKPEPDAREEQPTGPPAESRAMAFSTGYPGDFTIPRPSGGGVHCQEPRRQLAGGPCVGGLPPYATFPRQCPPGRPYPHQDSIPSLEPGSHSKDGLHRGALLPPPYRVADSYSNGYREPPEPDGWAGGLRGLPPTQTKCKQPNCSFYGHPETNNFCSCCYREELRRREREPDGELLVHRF
Method in brief: as §1

PRPF8 = PRPF8 (UniProt Q6P2Q9)
Method in brief: as §1

PSMD7 = molecular target: T3, PSMD7 (UniProt P51665)
T3 sequence (whole entry): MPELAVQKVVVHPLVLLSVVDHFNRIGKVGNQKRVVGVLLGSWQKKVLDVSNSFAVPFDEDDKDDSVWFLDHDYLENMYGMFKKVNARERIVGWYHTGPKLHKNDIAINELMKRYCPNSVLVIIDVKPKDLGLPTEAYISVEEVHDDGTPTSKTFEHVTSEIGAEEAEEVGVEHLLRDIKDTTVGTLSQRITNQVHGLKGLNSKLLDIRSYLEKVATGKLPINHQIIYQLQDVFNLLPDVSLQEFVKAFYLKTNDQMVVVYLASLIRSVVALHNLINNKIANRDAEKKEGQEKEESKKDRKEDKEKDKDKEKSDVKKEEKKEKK
Method in brief: as §1

UCHL1 = UCHL1 (UniProt P09936)
Sequence of UCHL1 (P09936 whole entry, looked up): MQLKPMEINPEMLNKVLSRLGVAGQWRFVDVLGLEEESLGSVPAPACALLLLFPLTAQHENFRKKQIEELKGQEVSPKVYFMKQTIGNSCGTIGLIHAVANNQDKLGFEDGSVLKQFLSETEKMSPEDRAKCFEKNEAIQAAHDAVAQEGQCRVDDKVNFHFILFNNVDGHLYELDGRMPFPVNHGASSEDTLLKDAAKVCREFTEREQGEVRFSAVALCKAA
Method in brief: as §1

UCHL3 = molecular target: T4, UCHL3 (UniProt P15374)
T4 sequence (whole entry): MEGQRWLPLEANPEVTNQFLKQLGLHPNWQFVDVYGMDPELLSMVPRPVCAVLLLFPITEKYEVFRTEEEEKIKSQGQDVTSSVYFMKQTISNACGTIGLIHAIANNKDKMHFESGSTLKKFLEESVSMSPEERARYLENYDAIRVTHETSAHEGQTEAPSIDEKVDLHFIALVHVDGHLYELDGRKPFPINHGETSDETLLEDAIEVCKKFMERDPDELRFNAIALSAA
Method in brief: as §1

UCHL5 = molecular target: T5, UCHL5 (UniProt Q9Y5K5)
T5 sequence (whole entry): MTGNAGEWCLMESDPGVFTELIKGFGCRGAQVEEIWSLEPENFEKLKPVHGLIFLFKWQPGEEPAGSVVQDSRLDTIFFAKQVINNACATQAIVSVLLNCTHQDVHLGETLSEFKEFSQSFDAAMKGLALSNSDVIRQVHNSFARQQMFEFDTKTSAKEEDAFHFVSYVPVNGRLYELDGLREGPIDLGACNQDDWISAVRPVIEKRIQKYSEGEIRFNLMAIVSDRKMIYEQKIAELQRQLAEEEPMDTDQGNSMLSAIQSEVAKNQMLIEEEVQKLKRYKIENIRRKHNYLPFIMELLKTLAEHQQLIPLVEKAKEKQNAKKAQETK
Method in brief: as §1

USP10 = USP10 (UniProt Q14694)
Sequence of USP10 (Q14694 whole entry): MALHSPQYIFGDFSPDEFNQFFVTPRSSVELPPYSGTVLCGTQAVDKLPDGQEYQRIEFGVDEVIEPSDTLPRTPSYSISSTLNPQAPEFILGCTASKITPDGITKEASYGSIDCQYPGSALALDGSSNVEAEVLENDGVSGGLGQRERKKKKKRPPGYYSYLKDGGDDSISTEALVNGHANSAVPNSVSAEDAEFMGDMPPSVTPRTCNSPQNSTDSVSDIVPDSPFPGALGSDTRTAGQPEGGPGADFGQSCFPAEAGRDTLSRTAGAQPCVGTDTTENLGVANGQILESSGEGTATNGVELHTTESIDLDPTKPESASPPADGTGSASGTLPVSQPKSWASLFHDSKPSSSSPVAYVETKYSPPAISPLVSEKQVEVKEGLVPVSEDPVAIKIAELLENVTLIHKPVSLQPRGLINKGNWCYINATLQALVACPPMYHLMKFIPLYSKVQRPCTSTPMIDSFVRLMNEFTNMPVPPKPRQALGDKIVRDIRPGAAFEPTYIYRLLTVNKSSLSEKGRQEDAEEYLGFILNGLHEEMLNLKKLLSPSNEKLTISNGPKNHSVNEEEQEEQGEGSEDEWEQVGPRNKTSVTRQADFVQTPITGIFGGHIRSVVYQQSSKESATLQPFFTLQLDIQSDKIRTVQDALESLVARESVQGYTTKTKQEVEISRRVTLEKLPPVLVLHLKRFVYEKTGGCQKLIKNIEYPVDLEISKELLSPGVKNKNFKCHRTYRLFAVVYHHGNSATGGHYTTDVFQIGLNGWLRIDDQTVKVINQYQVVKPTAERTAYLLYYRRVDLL
Method in brief: as §1

USP15 = molecular target: T6, USP15 (UniProt Q9Y4E8)
T6 sequence (whole entry): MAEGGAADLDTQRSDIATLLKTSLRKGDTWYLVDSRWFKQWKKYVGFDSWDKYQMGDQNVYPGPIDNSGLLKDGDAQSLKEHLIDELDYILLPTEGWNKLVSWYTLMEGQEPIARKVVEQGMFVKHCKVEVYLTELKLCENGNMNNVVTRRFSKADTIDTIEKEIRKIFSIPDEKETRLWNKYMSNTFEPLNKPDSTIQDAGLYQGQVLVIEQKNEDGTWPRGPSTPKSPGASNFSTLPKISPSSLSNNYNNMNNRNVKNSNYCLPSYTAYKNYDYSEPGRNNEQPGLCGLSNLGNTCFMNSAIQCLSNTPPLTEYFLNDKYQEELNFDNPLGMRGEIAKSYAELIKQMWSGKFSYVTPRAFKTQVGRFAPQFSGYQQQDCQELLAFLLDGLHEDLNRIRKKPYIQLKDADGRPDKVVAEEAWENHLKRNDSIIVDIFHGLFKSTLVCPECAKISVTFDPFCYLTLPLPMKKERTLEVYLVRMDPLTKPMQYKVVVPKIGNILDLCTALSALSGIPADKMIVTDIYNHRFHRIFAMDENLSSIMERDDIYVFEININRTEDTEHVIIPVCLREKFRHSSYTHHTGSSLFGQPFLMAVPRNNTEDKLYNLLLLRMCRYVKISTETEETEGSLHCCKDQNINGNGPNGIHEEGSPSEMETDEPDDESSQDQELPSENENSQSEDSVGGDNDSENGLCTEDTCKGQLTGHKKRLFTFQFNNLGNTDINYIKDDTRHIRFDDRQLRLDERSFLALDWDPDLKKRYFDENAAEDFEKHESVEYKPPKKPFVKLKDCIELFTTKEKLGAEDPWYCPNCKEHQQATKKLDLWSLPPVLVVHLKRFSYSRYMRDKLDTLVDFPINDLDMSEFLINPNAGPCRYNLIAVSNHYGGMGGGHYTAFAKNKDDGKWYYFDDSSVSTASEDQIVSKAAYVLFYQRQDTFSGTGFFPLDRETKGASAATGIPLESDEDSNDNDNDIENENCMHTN
Method in brief: as §1

USP16 = USP16 (UniProt Q9Y5T5)
Sequence of USP16 (Q9Y5T5 whole entry, looked up): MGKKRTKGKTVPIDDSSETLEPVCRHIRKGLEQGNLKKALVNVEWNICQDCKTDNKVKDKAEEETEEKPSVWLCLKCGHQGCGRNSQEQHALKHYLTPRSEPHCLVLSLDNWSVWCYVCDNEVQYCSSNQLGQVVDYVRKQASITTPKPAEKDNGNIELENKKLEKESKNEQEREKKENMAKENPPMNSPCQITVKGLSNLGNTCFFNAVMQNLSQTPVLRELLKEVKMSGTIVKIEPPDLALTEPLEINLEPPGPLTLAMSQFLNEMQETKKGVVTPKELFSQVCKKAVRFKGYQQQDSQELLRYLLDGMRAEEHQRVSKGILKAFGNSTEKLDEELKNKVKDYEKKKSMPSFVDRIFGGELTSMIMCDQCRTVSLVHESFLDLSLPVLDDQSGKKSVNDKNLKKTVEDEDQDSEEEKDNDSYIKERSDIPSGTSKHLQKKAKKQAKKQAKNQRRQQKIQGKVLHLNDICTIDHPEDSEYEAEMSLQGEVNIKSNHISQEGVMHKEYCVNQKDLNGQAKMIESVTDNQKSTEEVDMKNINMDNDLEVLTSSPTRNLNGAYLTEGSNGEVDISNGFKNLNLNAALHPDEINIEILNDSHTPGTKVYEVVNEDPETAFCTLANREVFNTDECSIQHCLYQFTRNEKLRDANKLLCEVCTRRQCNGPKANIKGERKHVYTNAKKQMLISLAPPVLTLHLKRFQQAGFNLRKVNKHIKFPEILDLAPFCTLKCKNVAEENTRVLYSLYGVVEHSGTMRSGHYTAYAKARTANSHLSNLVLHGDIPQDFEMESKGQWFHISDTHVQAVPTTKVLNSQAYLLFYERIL
Method in brief: as §1

Measured: log2 ratio of Biotin-Ahx-Ub-VS probe labelling

O=C(CCl)NCc1cccc(F)c1
inactive: OTUD6B -0.0396 | OTUD7B -0.597 | PRPF8 -0.208 | PSMD7 -0.138 | UCHL3 0.227 | UCHL5 -0.0221 | USP10 -0.156 | USP15 -0.273 | USP16 -0.133
active: UCHL1 -1.24
